Reference: PMC7862700, “An all-to-all approach to the identification of sequence-specific readers for epigenetic DNA modifications on cytosine”

How the values were obtained:
Experiment in all cases: DAPPL (digital affinity profiling via proximity ligation, sequencing); 10 mM Tris-HCl pH 7.5, 50 mM NaCl, 1 mM DTT, 4% glycerol, room temperature, 30 min; GST-TFs on glutathione beads, 16-mer random dsDNA library, 0.1% formaldehyde crosslink after washing; high values mean tight binding
Settings in all cases: protein: recombinant; tags: N-terminal GST; dsDNA, one strand shown
[1] = target: T1, FLI1 (Homo sapiens, UniProt Q01543 1-452)
T1 sequence: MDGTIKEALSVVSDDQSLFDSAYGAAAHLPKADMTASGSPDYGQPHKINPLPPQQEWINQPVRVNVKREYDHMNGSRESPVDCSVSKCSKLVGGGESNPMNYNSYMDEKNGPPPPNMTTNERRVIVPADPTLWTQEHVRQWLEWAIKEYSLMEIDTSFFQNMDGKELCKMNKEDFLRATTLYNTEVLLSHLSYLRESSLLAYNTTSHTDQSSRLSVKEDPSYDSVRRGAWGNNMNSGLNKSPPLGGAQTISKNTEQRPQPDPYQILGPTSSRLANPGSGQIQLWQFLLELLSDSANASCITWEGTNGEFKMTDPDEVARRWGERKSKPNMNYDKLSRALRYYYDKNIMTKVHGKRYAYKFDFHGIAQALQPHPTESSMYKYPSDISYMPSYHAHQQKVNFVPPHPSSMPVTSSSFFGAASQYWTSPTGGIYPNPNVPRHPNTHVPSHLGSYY
Procedure, shortened: (§1)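 Binding signal is given per hexamer as its read frequency for a factor divided by its frequency in the tag-only sample. GST-fused human transcription factors were expressed in yeast, captured on glutathione beads, barcoded with DNA and pooled with that sample, then incubated with 200 nmole of a 16-mer random double-stranded DNA library in Tris/NaCl/DTT/glycerol buffer for 30 min at room temperature. The pools were then washed, crosslinked, proximity-ligated, amplified by PCR and sequenced on an Illumina NextSeq500.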

[2] = target: T2, ELK1 (Homo sapiens, UniProt P19419 1-428)
T2 sequence: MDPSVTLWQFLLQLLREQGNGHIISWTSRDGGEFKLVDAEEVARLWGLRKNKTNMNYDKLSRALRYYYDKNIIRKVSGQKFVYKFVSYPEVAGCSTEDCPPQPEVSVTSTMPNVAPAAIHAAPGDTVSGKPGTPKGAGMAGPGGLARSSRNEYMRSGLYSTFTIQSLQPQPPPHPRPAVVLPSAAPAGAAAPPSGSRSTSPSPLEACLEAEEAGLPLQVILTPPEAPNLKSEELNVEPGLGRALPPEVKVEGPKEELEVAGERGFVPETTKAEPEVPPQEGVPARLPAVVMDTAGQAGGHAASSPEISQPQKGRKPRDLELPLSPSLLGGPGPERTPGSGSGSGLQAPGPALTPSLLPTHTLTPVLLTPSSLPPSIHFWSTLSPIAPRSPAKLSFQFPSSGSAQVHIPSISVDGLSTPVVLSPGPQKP
Procedure, shortened: as §1

[3] = target: T3, GABPA (Homo sapiens, UniProt Q06546 1-454)
T3 sequence: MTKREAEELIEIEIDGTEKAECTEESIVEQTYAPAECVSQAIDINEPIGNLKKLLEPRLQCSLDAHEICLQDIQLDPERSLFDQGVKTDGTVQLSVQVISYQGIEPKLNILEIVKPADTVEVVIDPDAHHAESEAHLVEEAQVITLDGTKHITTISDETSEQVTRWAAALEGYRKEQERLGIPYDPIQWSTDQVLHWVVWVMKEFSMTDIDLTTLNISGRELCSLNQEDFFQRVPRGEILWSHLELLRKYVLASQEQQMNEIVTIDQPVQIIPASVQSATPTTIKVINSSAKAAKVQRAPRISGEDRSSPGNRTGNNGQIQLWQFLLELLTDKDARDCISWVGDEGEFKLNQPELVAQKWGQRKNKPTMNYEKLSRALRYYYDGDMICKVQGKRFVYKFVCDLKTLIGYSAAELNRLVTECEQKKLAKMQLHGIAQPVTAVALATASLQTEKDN
Procedure, shortened: as §1

[4] = target: T4, ERG (Homo sapiens, UniProt P11308 1-479)
T4 sequence: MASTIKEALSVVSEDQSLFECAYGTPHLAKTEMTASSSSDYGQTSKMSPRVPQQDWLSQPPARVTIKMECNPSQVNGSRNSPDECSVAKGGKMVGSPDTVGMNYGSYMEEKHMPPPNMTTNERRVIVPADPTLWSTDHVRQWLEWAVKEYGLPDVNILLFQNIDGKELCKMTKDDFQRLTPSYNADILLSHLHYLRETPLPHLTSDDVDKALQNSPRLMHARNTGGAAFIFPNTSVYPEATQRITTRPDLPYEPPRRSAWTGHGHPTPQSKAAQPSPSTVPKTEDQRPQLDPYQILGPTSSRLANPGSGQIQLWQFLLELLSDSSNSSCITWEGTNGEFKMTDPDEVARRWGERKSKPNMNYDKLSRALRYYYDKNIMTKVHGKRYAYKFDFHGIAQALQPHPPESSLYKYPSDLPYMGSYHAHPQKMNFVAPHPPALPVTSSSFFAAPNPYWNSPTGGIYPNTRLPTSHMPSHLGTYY
Procedure, shortened: as §1

[5] = target: ELF1 (Homo sapiens, UniProt P32519 1-619)
Procedure, shortened: as §1

[6] = target: T5, EHF (Homo sapiens, UniProt Q9NZC4 1-300)
T5 sequence: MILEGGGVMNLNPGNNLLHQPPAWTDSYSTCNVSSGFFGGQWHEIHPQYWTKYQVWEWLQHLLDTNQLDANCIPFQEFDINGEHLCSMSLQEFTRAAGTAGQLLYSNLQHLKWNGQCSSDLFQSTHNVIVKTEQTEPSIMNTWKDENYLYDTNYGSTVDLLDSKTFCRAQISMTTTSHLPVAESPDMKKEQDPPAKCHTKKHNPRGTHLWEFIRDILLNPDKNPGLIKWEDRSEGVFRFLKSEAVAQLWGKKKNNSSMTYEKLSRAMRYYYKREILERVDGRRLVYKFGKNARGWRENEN
Procedure, shortened: as §1

[7] = target: SPI1 (Homo sapiens, UniProt P17947 1-270)
Procedure, shortened: as §1

[8] = target: SPIB (Homo sapiens, UniProt Q01892 1-262)
Procedure, shortened: as §1

[9] = target: T6, ELK3 (Homo sapiens, UniProt P41970 1-407)
T6 sequence: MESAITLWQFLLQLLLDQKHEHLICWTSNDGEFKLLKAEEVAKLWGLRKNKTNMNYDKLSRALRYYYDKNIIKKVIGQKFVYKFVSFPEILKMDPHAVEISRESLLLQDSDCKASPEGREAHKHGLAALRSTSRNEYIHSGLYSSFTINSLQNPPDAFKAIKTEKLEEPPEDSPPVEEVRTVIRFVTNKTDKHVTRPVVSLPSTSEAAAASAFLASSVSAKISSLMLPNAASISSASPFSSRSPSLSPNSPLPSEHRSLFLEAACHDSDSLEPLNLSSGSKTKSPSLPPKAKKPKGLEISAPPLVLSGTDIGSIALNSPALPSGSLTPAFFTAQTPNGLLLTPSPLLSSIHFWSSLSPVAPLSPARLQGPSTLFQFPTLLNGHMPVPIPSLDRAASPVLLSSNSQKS
Procedure, shortened: as §1

Chain of ELF1 (P32519 whole entry): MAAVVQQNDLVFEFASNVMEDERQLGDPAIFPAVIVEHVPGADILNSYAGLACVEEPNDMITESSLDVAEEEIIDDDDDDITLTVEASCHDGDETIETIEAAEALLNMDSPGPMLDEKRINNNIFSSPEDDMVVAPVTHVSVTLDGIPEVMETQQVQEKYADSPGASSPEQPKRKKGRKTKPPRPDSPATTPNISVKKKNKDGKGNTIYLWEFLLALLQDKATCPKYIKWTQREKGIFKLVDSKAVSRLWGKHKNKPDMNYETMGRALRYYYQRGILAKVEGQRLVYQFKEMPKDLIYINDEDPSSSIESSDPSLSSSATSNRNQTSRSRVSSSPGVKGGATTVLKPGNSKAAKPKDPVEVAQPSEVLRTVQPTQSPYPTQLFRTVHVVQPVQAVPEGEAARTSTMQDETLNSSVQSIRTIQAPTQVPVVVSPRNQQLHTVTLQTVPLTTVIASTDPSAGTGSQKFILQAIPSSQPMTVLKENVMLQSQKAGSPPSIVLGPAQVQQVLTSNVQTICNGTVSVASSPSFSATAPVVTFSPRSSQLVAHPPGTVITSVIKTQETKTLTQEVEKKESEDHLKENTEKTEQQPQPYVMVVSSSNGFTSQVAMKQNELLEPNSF
Chain of SPIB (Q01892 whole entry): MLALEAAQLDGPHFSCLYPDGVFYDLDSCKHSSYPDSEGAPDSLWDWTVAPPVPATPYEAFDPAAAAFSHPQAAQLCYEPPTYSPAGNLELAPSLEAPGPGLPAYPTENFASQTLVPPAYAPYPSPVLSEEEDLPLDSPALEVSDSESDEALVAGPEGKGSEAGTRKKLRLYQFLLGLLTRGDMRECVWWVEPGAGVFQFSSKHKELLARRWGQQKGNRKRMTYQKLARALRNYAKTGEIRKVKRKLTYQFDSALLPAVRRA

CGATTG
binding signal [1]: 1.22 fold enrichment (6-mer frequency, TF over GST control)
binding signal [2]: 1.29 fold enrichment (6-mer frequency, TF over GST control)
binding signal [3]: 1.24 fold enrichment (6-mer frequency, TF over GST control)
binding signal [4]: 1.26 fold enrichment (6-mer frequency, TF over GST control)
binding signal [5]: 1.24 fold enrichment (6-mer frequency, TF over GST control)
binding signal [6]: 1.1 fold enrichment (6-mer frequency, TF over GST control)
binding signal [7]: 1.22 fold enrichment (6-mer frequency, TF over GST control)
binding signal [8]: 1.19 fold enrichment (6-mer frequency, TF over GST control)
binding signal [9]: 1.24 fold enrichment (6-mer frequency, TF over GST control)
